The results in this text go back to PubChem BioAssay (Tox21).

The structures appear in SMILES notation. Unmarked numbers belong to inactive results. Results filed as inconclusive are left out. Calls of active or inactive are those of the source. Unless noted, the call rests on the fitted dose curve; in most records, active means well fitted curve in the direction sought with a large enough effect in the repeat runs; inconclusive means weak or mixed curves; inactive means no such curve, though single readings can be large; an effect the other way counts as inactive or inconclusive.

The nature of test [1]: qHTS assay to identify small molecule agonists of the hypoxia (HIF-1) signaling pathway - cell viability counter screen (AID 1224844; calls by dose curve; further: nearly all actives have a fitted effect of over 50% in size; further: potency means the concentration at half of the fitted maximal effect). The method, boiled down:
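Multiplexed with the HRE beta-lactamase assay, this viability read used CellTiter-Glo luminescence (30 min, RT) on HRE-bla ME-180 cells treated 17 hrs with compounds in 0.5% dialyzed FBS medium.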

Test [2] is described as follows: qHTS assay to identify small molecule antagonists of the estrogen related receptor (ERR) signaling pathway from Tox21 library (AID 1224848). Further: nearly all actives have a fitted effect of over 50% in size. Further: potency means the concentration at half of the fitted maximal effect. The method, boiled down:
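Antagonist-mode screen of the Tox21 10K library in an NTP-provided ERR reporter cell line; 18 h compound exposure at 37 C, luminescence measured with ONE-Glo.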

Test [3] is described as follows: qHTS assay to identify small molecule agonists of the estrogen related receptor (ERR) signaling pathway from Tox21 library (AID 1224849; calls by dose curve; further: nearly all actives have a fitted effect of over 15% in size). As to conditions: ERR reporter cell line, ONE-Glo luciferase, 18 h; at 92.4 µM (top of the series) unless noted. In short, it runs like this: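 Six hours post-seeding at 37 C/5% CO2, ERR cells receive DMSO-solubilised compounds; after 18 h at 37 C, ONE-Glo reagent is applied and luminescence recorded.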

Test [4] can be described thus: qHTS RealTime-Glo MT Cell Viability Assay in HepG2 cells - 24 hour (AID 1224867). Further: nearly all actives have a fitted effect of over 50% in size. The method, boiled down:
(§1)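 HepG2 suspension premixed with RealTime-Glo reagents is plated at 600 cells per well and left 5 h at 37 C/5% CO2. Compounds in DMSO then go in, and bioluminescence reflecting viable cell number is recorded over 40 h.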

The nature of test [5]: qHTS RealTime-Glo MT Cell Viability Assay in HEK293 cells - 32 hour (AID 1224868). Further: nearly all actives have a fitted effect of over 50% in size. Further: potency means the concentration at half of the fitted maximal effect. The method, boiled down:
(§2)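 Reads taken at 0, 8, 16, 24, 32 and 40 h from the same wells. HEK293 cells (600/well) carried RealTime-Glo reagents from seeding, with compound added after a 5 h settle at 37 C.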

A short description of test [6]: A CellTox Green Cytotoxicity Assay to monitor cytotoxicity in HEK293 cells - 0 hour (AID 1224869). Further: nearly all actives have a fitted effect of over 50% in size. The method, boiled down: (§3)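 Seeding of HEK293 cells together with cytotoxicity dye preceded a 5 h incubation at 37 C/5% CO2. Test compounds in DMSO were then added and fluorescence monitored across 40 h.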
The nature of test [7]: qHTS RealTime-Glo MT Cell Viability Assay in HepG2 cells - 40 hour (AID 1224870). Further: nearly all actives have a fitted effect of over 50% in size. In short, it runs like this:
(§4)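 Real-time viability: cells seeded at 600 per well together with NanoLuc and cell-permeant prosubstrate, compounds added after 5 h incubation. Luminescence tracked at 0, 8, 16, 24, 32 and 40 h of exposure.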

The nature of test [8]: qHTS RealTime-Glo MT Cell Viability Assay in HepG2 cells - 8 hour (AID 1224873). Further: nearly all actives have a fitted effect of over 55% in size. The method, boiled down:
as §4

The nature of test [9]: qHTS RealTime-Glo MT Cell Viability Assay in HEK293 cells - 40 hour (AID 1224874). Further: nearly all actives have a fitted effect of over 50% in size. Further: potency means the concentration at half of the fitted maximal effect. As to conditions: RealTime-Glo luminescence; max response: stronger effect = lower value. The method, boiled down:
(§5)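 Tox21 screen in HEK293 using RealTime-Glo MT chemistry, with cells and reagent co-dispensed. Luminescence proportional to viable cell number was captured at intervals during 40 h compound exposure at 37 C.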

Test [10] can be described thus: A CellTox Green Cytotoxicity Assay to monitor cytotoxicity in HEK293 cells - 24 hour (AID 1224875). Further: nearly all actives have a fitted effect of over 45% in size. Further: potency means the concentration at half of the fitted maximal effect. In short, it runs like this:
as §3

Test [11] can be described thus: A CellTox Green Cytotoxicity Assay to monitor cytotoxicity in HepG2 cells - 16 hour (AID 1224876). Further: nearly all actives have a fitted effect of over 45% in size. Further: potency means the concentration at half of the fitted maximal effect. In short, it runs like this:
(§6)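 Nonlytic assay: viable cells exclude the dye, so fluorescence scales with cell death. HepG2 at 600 cells/well, compounds added after 5 h, signal read across 40 h.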

Test [12] in a line: qHTS RealTime-Glo MT Cell Viability Assay in HepG2 cells - 32 hour (AID 1224877). Further: nearly all actives have a fitted effect of over 55% in size. The method, boiled down:
as §1

Test [13] can be described thus: A CellTox Green Cytotoxicity Assay to monitor cytotoxicity in HepG2 cells - 24 hour (AID 1224878). Further: nearly all actives have a fitted effect of over 45% in size. Further: potency means the concentration at half of the fitted maximal effect. The method, boiled down: as §6
Test [14] in a line: A CellTox Green Cytotoxicity Assay to monitor cytotoxicity in HepG2 cells - 40 hour (AID 1224879). Further: nearly all actives have a fitted effect of over 40% in size. Further: potency means the concentration at half of the fitted maximal effect. The method, boiled down:
as §6

Test [15] in a line: qHTS assay to identify small molecule agonists of the hypoxia (HIF-1) signaling pathway (AID 1224846; active means well fitted activation curve with a large enough effect in the signal ratio in the repeat runs, not every such curve was filed as active; the % refers to the signal ratio). The method, boiled down: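 Hypoxia-pathway activation was scored as increased beta-lactamase from an HRE-controlled reporter in ME-180 cells; plated at 2,000 cells per well with 0.5% dialyzed FBS, they were exposed 17 hrs to compounds and then given CCF4-AM.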
Test [16] can be described thus: A CellTox Green Cytotoxicity Assay to monitor cytotoxicity in HEK293 cells - 40 hour (AID 1224871). Further: nearly all actives have a fitted effect of over 45% in size. The method, boiled down: as §3
Test [17] in a line: qHTS RealTime-Glo MT Cell Viability Assay in HEK293 cells - 16 hour (AID 1224872). Further: nearly all actives have a fitted effect of over 50% in size. Further: potency means the concentration at half of the fitted maximal effect. In short, it runs like this:
as §2

A short description of test [18]: qHTS RealTime-Glo MT Cell Viability Assay in HEK293 cells - 0 hour (AID 1224880). In short, it runs like this: as §5
Test [19] is described as follows: qHTS assay to identify small molecule agonists of H2AX - cell viability counter screen (AID 1224847; calls by dose curve; further: nearly all actives have a fitted effect of over 30% in size; further: potency means the concentration at half of the fitted maximal effect). In short, it runs like this: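 CHO-K1 cells plated overnight at 37C, then exposed 3 h at 37C to compounds at 15 concentrations (0.76% DMSO final). Viability by CellTiter-Glo luminescence after 30 min at room temperature.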
On the % scale 0 is the no-effect control and ±100 the full control effect.

As to `C=C1C(=C/C=C2\CCC[C@]3(C)[C@@H]([C@H](C)/C=C/[C@@H](O)C4CC4)CC[C@@H]23)C[C@@H](O)C[C@@H]1O`, the Potency result in test [1], in [4], in test [6], in test [7], in test [8] and in test [10] was “inactive” in each case. Also, the Potency entry in test [11], in test [12], in test [13] and in [14] was “inactive” each time. Moreover, the Potency in test [2] was 13.3 µM (active); in test [5] it was 16.9 µM (active); in test [9] it was 8.49 µM (active). Further, the activity change, positive = activation in test [3] was -57.7% [at 42.5 µM].
`Nc1cccc(S(=O)(=O)c2cccc(N)c2)c1`: the Potency result in test [1], in test [15], in test [2], in test [4], in test [5] and in [6] was “inactive” in each case. The Potency entry in [7], in [16], in test [17], in [8], in [10] and in [11] was “inactive” in each case. In addition, the Potency result in test [12], in [13], in test [14] and in test [18] was “inactive” each time. Also, the activity change, positive = activation in test [3] was 0.747%. For the same molecule, in [9], the max response is -13.5%.
Consider `O=C(c1ccc(F)cc1)C1CCN(CCn2c(=S)[nH]c3ccccc3c2=O)CC1`, for which the Potency in [1] is 21.3 µM (active); in [19], 49.2 µM (active); in [2] it was 26.6 µM (active); in test [5] it was 5.35 µM (active); in test [17] it was 3.38 µM (active); in test [9], 5.35 µM (active). Also, the activity change, positive = activation in test [3] is -56.8% [at 42.5 µM]. In addition, the Potency result in [6], in test [7], in [16], in [11], in [12] and in [13] was “inactive” in each case.
In the case of `COc1ccc(C(=O)c2ccc(OC)cc2O)c(O)c1`, the Potency result in test [1], in test [15], in test [2], in test [4], in test [6] and in [7] was “inactive” each time. In addition, the Potency entry in [11], in [12], in [13] and in test [18] was “inactive” each time. Also, in [3], the activity change, positive = activation is -2.18% (active). Further, the Potency in test [5] was 27.7 µM (active); in [9], 24.7 µM (active); in test [14], 15.6 µM (active).
As to `CC(C)CC(=O)C1C(=O)c2ccccc2C1=O`, the Potency entry in test [1], in test [15], in test [4], in [5], in test [6] and in test [7] was “inactive” in each case. For the same molecule, the Potency result in test [16], in [17], in test [8], in test [10], in test [11] and in test [12] was “inactive” each time. The Potency result in test [13], in [14] and in test [18] was “inactive” in each case. Also, in [2], the Potency was 30.6 µM (active). In addition, the activity change, positive = activation in test [3] is -53.7%. In test [9], the max response was 0.634%.
Turning to `CC(=O)[O][Al][O]C(C)=O`, the Potency result in test [1], in [19], in test [2], in test [4], in test [5] and in [7] was “inactive” each time. Besides, the Potency result in [16], in test [17], in test [8], in test [10], in [11] and in test [12] was “inactive” each time. For the same molecule, the Potency entry in [13], in test [14] and in test [18] was “inactive” throughout. The activity change, positive = activation in [3] is 1.12%. Moreover, the max response in test [9] was 6.93%.
Consider `COc1ccc(C)cc1[N+](=O)[O-]`, for which the Potency entry in test [1], in test [19], in test [2], in test [4], in test [5] and in [7] was “inactive” in each case. Also, the Potency result in [16], in test [17], in [10], in test [12], in test [13] and in [14] was “inactive” each time. Also, the Potency result in test [18] is “inactive”. Moreover, the activity change, positive = activation in test [3] is 4.3%. Further, the max response in test [9] is -4.46%.
As for `CNCCCCOc1ccccc1Cc1ccccc1`, the Potency result in test [1], in test [15] and in test [18] was “inactive” in each case. In addition, the Potency in [5], in test [9], in test [11], in [13] and in test [14] was 23.9 µM (active) each time.
`C[N+]1(C)CCC(OC(=O)C(O)(c2ccccc2)C2CCCC2)C1` (stereo unspecified): the Potency entry in [1], in test [19], in [4], in [5], in [7] and in test [17] was “inactive” in each case. For the same molecule, the Potency result in [8], in test [11], in test [12], in test [13], in [14] and in [18] was “inactive” each time. In addition, the max response in test [9] is 3.92%. The Potency in test [10] was 23.9 µM (active).
In the case of `Cn1c(=O)cc(Oc2ccc(F)cc2F)c2cnc(NCC(C)(C)O)nc21`, the Potency result in test [1], in [15], in test [4], in test [6], in test [7] and in test [16] was “inactive” each time. In addition, the Potency result in test [8], in test [10], in test [11], in test [12], in test [13] and in test [14] was “inactive” each time. Also, the Potency entry in [18] is “inactive”. In addition, the Potency in test [2] was 30.6 µM (active). The activity change, positive = activation in test [3] is -55.2%.
As to `O=C(OCCCCCCOC(=O)c1ccccc1)c1ccccc1`, the Potency result in test [1], in [15], in test [2], in test [4], in test [7] and in test [16] was “inactive” throughout. The Potency result in test [8], in test [10], in [11], in test [12], in test [13] and in test [14] was “inactive” each time. Further, in test [3], the activity change, positive = activation is 1.59%.
With `CCn1cc(C(=O)O)c(=O)c2cnc(N3CCNCC3)nc21`, the Potency result in test [1], in [19], in test [2], in test [4], in test [5] and in test [6] was “inactive” in each case. Besides, the Potency entry in [7], in test [16], in test [17], in test [10], in test [11] and in [12] was “inactive” in each case. The Potency result in [13] and in test [14] was “inactive” each time. Further, the activity change, positive = activation in test [3] was 2.22% [at 42.5 µM]. Also, the max response in test [9] was 6.48%.
With `O=C(CS)Nc1ccccc1`, the Potency result in test [1], in test [19], in [4], in test [5], in [7] and in [17] was “inactive” in each case. Besides, the Potency result in test [10], in test [11], in [12], in test [13], in [14] and in test [18] was “inactive” throughout. Also, the max response in test [9] was -18%.
As for `CCC(C)c1cc(C(C)(C)C)c(O)c(C(C)(C)C)c1` (stereo unspecified), the Potency result in test [1], in [15], in test [4], in test [5], in test [6] and in [7] was “inactive” in each case. Further, the Potency entry in test [8], in test [11], in test [12], in test [13], in test [14] and in test [18] was “inactive” in each case. The max response in test [9] is 0.103%.
